# Measurements published in PubChem BioAssay (NCATS).
# Records with an inconclusive call do not appear. A number with no mark means an inactive call. Active and inactive are the calls of the source. The call rests on the fitted dose curve; in most records, active means well fitted inhibition curve with a large enough effect; inconclusive means small, poorly fitted or top-dose-only effect; inactive means flat fitted curve, though single readings scatter. *1 amine or outer side, *2 acyl side, *3 side chain or, on linkers, in order; H or OH if unused. Where a SMILES comes first, the peptide text is derived from it. [ ]: non-standard residue; d: D form. X13 = O=C(C(CC(O)CO)O[*:1])[*:2]; NMeV = CN[CH](C(=O)O)C(C)C; NMeA = CN[CH](C)C(=O)O; βAla = NCCC(=O)O
# Molecular target: Glutathione peroxidase 1 (Homo sapiens) (UniProt P07203)
# Assay: Primary qHTS Assay for Inhibitors of Recombinant Selenoprotein Glutathione Peroxidase 1 (GPX1) (AID 1845191)
# Settings: recombinant GPX1, GR-coupled NADPH fluorescence, 15 min; series mostly up to 27.7 µM; activity, negative = inhibition: at the top concentration
# How it was run: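 10 nM GPX1 + cpd, 30 min RT; start w/ 1 mM GSH, 0.5 mM cumene hydroperoxide, 0.5 mM NADPH, 100 nM GR, 0.01% BSA; buffer 50 mM Tris-HCl pH 7.5, 2 mM EDTA, 150 mM NaCl; Fl 340/450, 0 & 15 min.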
# Further: nearly all actives have a fitted effect of over 65% in size.
# On the % scale 0 is the no-effect control and ±100 the full control effect.
# Glutathione peroxidase 1 (Homo sapiens), sequence (P07203 whole entry, looked up): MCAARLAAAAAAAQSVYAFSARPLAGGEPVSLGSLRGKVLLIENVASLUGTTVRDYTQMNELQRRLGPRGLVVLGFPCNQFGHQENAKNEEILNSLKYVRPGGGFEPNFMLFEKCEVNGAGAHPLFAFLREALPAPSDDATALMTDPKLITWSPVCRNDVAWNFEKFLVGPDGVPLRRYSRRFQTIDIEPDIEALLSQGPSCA
SMILES,Potency,outcome,"activity, negative = inhibition"
CCC(=O)OCC(=O)[C@@]1(OC(=O)CC)[C@@H](C)C[C@H]2[C@@H]3CCC4=CC(=O)C=C[C@]4(C)[C@@]3(F)[C@@H](O)C[C@@]21C,inactive,–,–
C[C@@H]1O[C@@H](O[C@@H]2[C@@H](O)[C@H](O[C@H]3[C@H](O[C@H]4CC[C@@]5(C)C(CC[C@]6(C)C5CC=C5[C@@H]7CC(C)(C)CC[C@]7(C(=O)O[C@@H]7O[C@H](CO)[C@@H](O)[C@H](O)[C@H]7O)CC[C@]56C)C4(C)C)O[C@H](C(=O)O)[C@@H](O)[C@@H]3O)OC[C@H]2O)[C@H](O)[C@H](O)[C@H]1O (stereo not given in full),–,inactive [at 15.3 µM],–
COc1ccc(CCc2nc3cc(-c4c(C)noc4C)ccc3n2C[C@H](C)N2CCOCC2)cc1Cl,–,–,-16.5% [at 48.8 µM]
C=C1CCc2occ(C)c2[C@H]2[C@H]1[C@@]13O[C@@]1(C[C@@H](C)[C@H]3OC(C)=O)[C@H]1O[C@@]21C,–,inactive,–
CC(NC(=O)c1ccccc1N)C(=O)O (stereo not given),–,–,-0.74% [at 48.8 µM]
CC1(C)COC(=O)[C@@H]1O[C@@H]1O[C@H](CO)[C@@H](O)[C@H](O)[C@H]1O,–,inactive [at 48.8 µM],–
O=C(O)CCc1c(C(=O)O)[nH]c2cc(Cl)cc(Cl)c12,–,–,3.49%
CC1(C)CC[C@]2(C(=O)O)CC[C@]3(C)C(=CCC4[C@@]5(C)C[C@H](O)[C@H](O[C@@H]6O[C@H](CO)[C@@H](O)[C@H](O)[C@H]6O)[C@@](C)(CO)C5[C@H](O)C[C@]43C)[C@@H]2C1 (stereo not given in full),–,–,1.11% [at 15.3 µM]
CCC(C)C1NC(=O)C2CCCN2C(=O)C(CC(O)CO)OC(=O)CCNC(=O)C(C)N(C)C(=O)C(C(C)C)N(C)C1=O (stereo not given) (cyclo([X13]PI[NMeV][NMeA][βAla]); configuration not given here),–,inactive [at 15.3 µM],–
CC(C)C1NC(=O)CNC(=O)C2CCCN2C(=O)C(Cc2c[nH]c3ccccc23)NC(=O)CNC(=O)C(Cc2ccc(O)cc2)NC(=O)CNC1=O (stereo not given) (cyclo(GVGYGWP); configuration not given here),–,inactive [at 15.3 µM],–
CC1(C)CC[C@]2(C(=O)O)CC[C@]3(C)C(=CCC4[C@@]5(C)C[C@@H](O)[C@H](O)[C@](C)(CO)C5CC[C@]43C)[C@@H]2[C@@H]1O (stereo not given in full),–,–,-7.73%

# Molecular target: Phospholipid hydroperoxide glutathione peroxidase GPX4 (Homo sapiens) (UniProt P36969)
# Assay: Primary qHTS Assay for Inhibitors of Recombinant Selenoprotein Glutathione Peroxidase 4 (GPX4) (AID 1845192)
# Settings: recombinant GPX4, GR-coupled NADPH fluorescence, 15 min; series mostly up to 27.8 µM; activity change, negative = inhibition: at the top concentration
# How it was run: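 NADPH consumption, followed by fluorescence at 340/450 nm between 0 and 15 min, reports GPX4 activity via coupled glutathione reductase (100 nM). Enzyme 200 nM was pre-exposed to compound 30 min; 0.5 mM cumene hydroperoxide and 1 mM GSH served as substrates.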
# Phospholipid hydroperoxide glutathione peroxidase GPX4 (Homo sapiens), sequence (P36969 whole entry, looked up): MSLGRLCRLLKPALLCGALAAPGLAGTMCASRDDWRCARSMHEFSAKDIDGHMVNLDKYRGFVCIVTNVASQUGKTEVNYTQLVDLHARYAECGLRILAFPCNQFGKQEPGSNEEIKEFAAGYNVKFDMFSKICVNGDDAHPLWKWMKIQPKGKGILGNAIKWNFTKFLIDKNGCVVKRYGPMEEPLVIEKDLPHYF
SMILES,"activity change, negative = inhibition",outcome
CCCC/C=C\CCCCCc1cc(=O)c2ccccc2n1C,-6.62%,–
C=C1C(=O)O[C@@H]2C[C@]3(C)[C@@H](CCC(C)=O)[C@@H]3C[C@H]12,-24.5% [at 50 µM],–
CC1=C2C[C@H]3OC(=O)[C@H](O)[C@@]4(O)[C@@H](C)[C@@H](O)[C@H](O)C([C@@]2(C)[C@H](O)[C@@H](O)C1)[C@@]34C (stereo not given in full),–,inactive
O=C(O)c1ccc(NC(=O)[C@H](CC2CCCC2)n2cnc(C(F)(F)F)c2)nc1,–,inactive [at 50 µM]
CC1(C(=O)O)CCCC2(C)C3CC4C5CC3(CCC12)CC45C (stereo not given),-13.4% [at 50 µM],–
O=C(NC/C=C/CN1CCN(c2cccc(Cl)c2Cl)CC1)c1ccc(-c2ccccn2)cc1,-0.931% [at 50 µM],–
CC(=O)NC(C(=O)OC1CCC(C)(C)C2CC=C3C(=O)OCC3C12C)C(C)C (stereo not given),–,inactive
CC(=O)OCC1=CCC2C(C)(C)CCCC2(C)C12CCC(C)(CC(=O)O)O2 (stereo not given),-11.3%,–
COC(=O)C(CC1(O)c2ccccc2N2C(=O)C(C)(C)N(O)C21)n1cnc2ccccc2c1=O (stereo not given),-2.31%,–
COc1ccc(S(=O)(=O)Nc2nc(-c3cccc([N+](=O)[O-])c3)cs2)cc1OC,-17% [at 50 µM],–
C=CCC/C=C/C#CCCCCCCCC[C@H]1C(=O)O[C@H](C)[C@@H]1O,-9.58%,–
CCOC(=O)COc1ccc2c(c1)C[C@@H](NC[C@H](O)c1cccc(Cl)c1)CC2,-6.19% [at 50 µM],–
CCCCC(=O)N1c2ccccc2NC2=C(C(=O)CCC2)C1c1ccccc1Cl (stereo not given),3.86% [at 50 µM],–
C[C@H]1[C@H](C)CC[C@]2(C(=O)O)CC[C@]3(C(=O)O)C(=CCC4[C@@]5(C)CC[C@H](O[C@@H]6O[C@@H](C)[C@H](O)[C@@H](O)[C@H]6O)C(C)(C)C5CC[C@]43C)[C@H]12 (stereo not given in full),–,inactive [at 15.3 µM]
C=C(C(=O)O)[C@@H]1CC[C@@]2(C)CCC[C@@](C)(O)[C@@H]2C1,-10.1% [at 50 µM],–
OC[C@H]1O[C@@H](Oc2cc(O)cc(-c3cc4ccc(O[C@@H]5O[C@H](CO)[C@@H](O)[C@H](O)[C@H]5O)cc4o3)c2)[C@H](O)[C@@H](O)[C@@H]1O,-4.94%,–
COc1ccnc(CCc2nc3ncccc3[nH]2)c1,4.84% [at 50 µM],–
Cc1oc2nc3c(c(NC(=O)CN4CCCC4=O)c2c1C)CCCC3,4.73% [at 50 µM],–
C/C=C/C1OC2=C(C(=O)OC2(C)O)C(O)C1O (stereo not given),-2.51% [at 50 µM],–
